# Bioassay records: PubChem, The Scripps Research Institute Molecular Screening Center
# Shown are actives, neighbours in structure and some others; about 3.5% of the full set was active somewhere.
# GPR151 activ: activates the human receptor GPR151; Q8TDV0; PathHunter beta-arrestin GPR151 cells, luminescence; activation, % at 11.2 µM; 650,000 compounds, 1% hits; AID 1508602; in the data active = activation above about 4.9%;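 note: 0% = median of compound wells and 100% = cells with positive control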
# FBW7 activator: activators of human E3 ligase FBW7 | Q969H0 | AlphaScreen FBW7–phospho-cyclin E peptide binding, activator screen | normalized activity (activation), % at 26.1 µM | 650,000 compounds, 0.13% hits; in the data active = normalized activity above about 1.9%;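 note: purified mutant Fbw7 with reduced substrate affinity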
# Target sequence (Q969H0 whole entry, looked up): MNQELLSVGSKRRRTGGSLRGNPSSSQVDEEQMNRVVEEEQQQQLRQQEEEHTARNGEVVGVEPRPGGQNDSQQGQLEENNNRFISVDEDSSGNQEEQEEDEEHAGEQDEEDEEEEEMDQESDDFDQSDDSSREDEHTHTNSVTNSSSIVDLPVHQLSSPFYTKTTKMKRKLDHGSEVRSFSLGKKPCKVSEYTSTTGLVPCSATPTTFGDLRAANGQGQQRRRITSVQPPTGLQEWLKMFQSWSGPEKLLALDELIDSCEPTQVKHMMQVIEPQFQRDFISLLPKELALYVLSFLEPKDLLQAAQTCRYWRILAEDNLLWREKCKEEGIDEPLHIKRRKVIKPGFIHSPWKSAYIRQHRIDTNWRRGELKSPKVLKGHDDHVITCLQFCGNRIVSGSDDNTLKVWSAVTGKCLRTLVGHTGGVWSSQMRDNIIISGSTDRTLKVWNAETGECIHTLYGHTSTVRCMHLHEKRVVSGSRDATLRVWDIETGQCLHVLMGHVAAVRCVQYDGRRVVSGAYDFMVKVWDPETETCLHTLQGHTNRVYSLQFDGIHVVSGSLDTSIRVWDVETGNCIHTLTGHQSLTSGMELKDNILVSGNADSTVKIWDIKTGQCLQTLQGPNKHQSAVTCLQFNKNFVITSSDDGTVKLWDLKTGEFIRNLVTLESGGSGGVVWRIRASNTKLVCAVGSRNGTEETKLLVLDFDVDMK
# MITF primary: blocks human microphthalmia-associated transcription factor | O75030 | AlphaScreen MITF homodimerization, bead proximity signal | inhibition, % at 2.6 µM | 650,000 compounds, 0.91% hits | AID 1259374; in the data active = inhibition above about 50%;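 note: 0% = vehicle wells with protein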
# TEAD-YAP inh: TEAD-YAP interaction inhibition; HEK-TIYL cells, TEAD-Gal4/YAP UAS-luciferase luminescence; inhibition, % at 9.12 µM; 640,000 compounds, 1.4% hits; in the data active = inhibition above about 32%;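 note: 0% = median of test compound wells and 100% = reference inhibitor wells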
# MITF confirm: human MITF inhibition, confirmation; shares compounds with MITF primary; AlphaScreen MITF homodimerization, biotin/His-MITF beads; inhibition, % at 2.6 µM; 4,700 compounds, 16% hits; AID 1259372;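 active = inhibition above a cutoff derived from the DMSO control wells, cut at about 28% in these data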;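 note: 0% = MITF dimer wells with DMSO only; inhibitors lower the bead chemiluminescence by keeping MITF from dimerizing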
# AlphaScreen DR: AlphaScreen optical interference, dose response counter-screen. shares compounds with MITF primary. AlphaScreen optical interference counterscreen, cell-free. IC50, µM. 480 compounds, 6% hits. AID 1259373; call rule not given here
# AS interf ctr: optically interferes with AlphaScreen signal; LysRS AlphaScreen counterscreen, signal interference, triplicate; shares compounds with MITF primary; 4,700 compounds, 7.6% hits; inhibition, % at 2.6 µM;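 active = inhibition above a cutoff derived from the DMSO control wells, cut at about 30% in these data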
# Numbers without * were called inactive; · = no result shown.
SMILES,GPR151 activ,FBW7 activator,MITF primary,TEAD-YAP inh,MITF confirm,AS interf ctr,others
Cc1ccnc(NC(c2ccc(O)cc2)c2ccc3cccnc3c2O)c1 (configuration not stated),0,-1,27,-5,·,·,
CCOc1ccccc1N1CCN(Cc2ccc(C(=O)NCC3CCCO3)c(=O)[nH]2)CC1 (configuration not stated),0,0,2,-1,·,·,
Cc1csc(NC(=O)c2cc3c(s2)-c2ccccc2SC3)n1,0,0,-4,-50,·,·,
Cc1ccc(NCc2ccccn2)c(Br)c1,-1,1,59*,-58,10,16,
COc1cccc(CN2CCN(C(=O)c3ccco3)CC2)c1,0,0,55*,6,-22,-1,
CCc1c(C)nc2cc(-c3ccc(OC)c(OC)c3)nn2c1NCCO,0,0,-2,-29,·,·,
CCOC(=O)C1CCCN(CC(=O)c2ccc(F)cc2)C1 (configuration not stated),2,0,69*,-12,-14,8,
CCN(CC)c1ccc(C=C2c3cc(C(C)=O)ccc3-c3ccc(C(C)=O)cc32)cc1,1,0,6,-6,·,·,
Clc1ccc(N2CCN(Cc3ccc(Br)o3)CC2)cc1,1,0,58*,2,4,-1,
COc1cccc(NC(=O)C(=O)NCC2CCCN2S(=O)(=O)c2ccc(C)cc2)c1 (configuration not stated),0,0,3,-42,·,·,
